# Results published in PubChem BioAssay.
# Active and inactive are the calls of the source.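 How the source made its calls, unless noted: active means mean inhibition above 46.5%, the solvent-only control mean plus 3 SD; inactive means the rest.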
# Experiments:
# [1] = tested on: transactivating tegument protein VP16 (Human herpesvirus 1); test: compounds suppressing VP16-driven luciferase signal – cell-based, luminescence, single concentration, counter-screen for SRC2 inhibitor project (AID 652007; in the data active means inhibition above about 36%); conditions: cell-based VP16 transactivation luciferase reporter, at 8.9 µM, hits give high values
# [2] = target: Nuclear receptor coactivator 2 (Homo sapiens) (UniProt Q15596); test: inhibition of GAL4-SRC2 driven luciferase expression – cell-based, luminescence, HEK293, triplicate, confirmation (AID 652008); conditions: HEK293 GAL4-SRC2 luciferase reporter, at 8.9 µM, hits give high values;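 further: 0% = DMSO-treated cells and 100% = Gossypol at 36 µM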
# Sequence of Nuclear receptor coactivator 2 (Homo sapiens) (Q15596 whole entry, looked up, the tested form may be a part): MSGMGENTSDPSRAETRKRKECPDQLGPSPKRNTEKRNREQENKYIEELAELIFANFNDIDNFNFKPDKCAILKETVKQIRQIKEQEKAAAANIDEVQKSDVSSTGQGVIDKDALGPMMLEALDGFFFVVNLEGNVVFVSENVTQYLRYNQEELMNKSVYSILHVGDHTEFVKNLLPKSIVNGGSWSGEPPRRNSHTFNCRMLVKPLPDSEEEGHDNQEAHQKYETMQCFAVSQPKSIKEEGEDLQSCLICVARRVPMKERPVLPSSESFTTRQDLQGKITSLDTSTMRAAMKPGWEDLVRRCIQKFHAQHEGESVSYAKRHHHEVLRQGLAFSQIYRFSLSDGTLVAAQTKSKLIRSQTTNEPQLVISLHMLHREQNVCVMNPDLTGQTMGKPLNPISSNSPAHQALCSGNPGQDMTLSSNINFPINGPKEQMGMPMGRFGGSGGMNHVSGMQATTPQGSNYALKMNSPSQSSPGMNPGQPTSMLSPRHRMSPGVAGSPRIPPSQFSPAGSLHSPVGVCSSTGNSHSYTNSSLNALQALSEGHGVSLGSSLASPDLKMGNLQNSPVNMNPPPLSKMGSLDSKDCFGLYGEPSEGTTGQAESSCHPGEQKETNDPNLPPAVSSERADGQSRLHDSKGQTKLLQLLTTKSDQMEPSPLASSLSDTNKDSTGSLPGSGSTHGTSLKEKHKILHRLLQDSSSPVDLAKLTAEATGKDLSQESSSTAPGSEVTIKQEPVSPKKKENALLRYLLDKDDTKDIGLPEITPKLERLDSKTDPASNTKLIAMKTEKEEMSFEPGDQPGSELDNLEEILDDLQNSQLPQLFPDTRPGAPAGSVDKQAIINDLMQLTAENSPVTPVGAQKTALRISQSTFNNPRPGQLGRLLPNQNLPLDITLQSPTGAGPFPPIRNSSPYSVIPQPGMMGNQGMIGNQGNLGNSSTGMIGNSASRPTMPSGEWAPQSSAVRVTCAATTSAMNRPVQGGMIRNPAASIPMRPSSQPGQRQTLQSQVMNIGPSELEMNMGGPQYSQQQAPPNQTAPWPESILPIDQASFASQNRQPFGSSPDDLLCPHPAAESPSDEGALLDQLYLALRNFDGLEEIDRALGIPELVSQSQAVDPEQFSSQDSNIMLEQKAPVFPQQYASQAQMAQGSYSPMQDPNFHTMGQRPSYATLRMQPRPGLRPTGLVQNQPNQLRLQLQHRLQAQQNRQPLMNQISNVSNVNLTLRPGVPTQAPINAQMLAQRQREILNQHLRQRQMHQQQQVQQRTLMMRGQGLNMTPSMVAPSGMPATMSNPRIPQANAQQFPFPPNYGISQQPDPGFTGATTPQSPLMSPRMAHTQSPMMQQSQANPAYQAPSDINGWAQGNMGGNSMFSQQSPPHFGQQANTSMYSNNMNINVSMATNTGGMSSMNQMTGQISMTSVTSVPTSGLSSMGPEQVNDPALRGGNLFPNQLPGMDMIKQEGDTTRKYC
Structure (SMILES),inhibition [1],inhibition [2]
O=C(NC1=NCCS1)C1COc2ccccc2O1 (stereo not given),29.5% (inactive),47.7% (active)
COc1cc(/C=C/C(=O)c2ccc3c(c2)OCCO3)cc(OC)c1OC,5.55% (inactive),29.2% (inactive)
CCN(CC)C(=O)C1CCCN(c2ncnc3c2cnn3-c2cccc(C)c2)C1 (stereo not given),-13.2% (inactive),30.7% (inactive)
O=C(COC(=O)c1cccc(F)c1)Nc1cccc(S(=O)(=O)N2CCCCC2)c1,1.01% (inactive),2.48% (inactive)
COC(=O)c1c(NC(=O)CCCC(=O)O)sc2c1CCCCC2,29.6% (inactive),53.8% (active)
